Screening results deposited in PubChem BioAssay by National Center for Advancing Translational Sciences (NCATS).
In the library only some 4.2% were active in any assay of this set; here they are far more common.
Mito fusion yeast: qHTS Assay for Small Molecule Inhibitors of Mitochondrial Division or Activators of Mitochondrial Fusion | Potency, µM (highest dose often 46.1 µM), inactives show at the top dose growth rescue (activation), actives largely listed as activators | S. cerevisiae fusion-defective mutant growth rescue, CellTiterGlo 48 h | hit rate 0.23% among 320,000; also: % of control where 0% means no effect; nearly all actives have a fitted effect of over 45% in size
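Compounds are tested for their ability to restore growth of mitochondrial fusion-defective yeast strains at non-permissive 37C in YPEG medium over 48 hours. Viability is quantified by luciferase luminescence.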
AT treatment: qHTS Assay for Identifying a Potential Treatment of Ataxia-Telangiectasia; F2112 A-T fibroblasts, KAP-1 phosphorylation AlphaLISA; neocarzinostatin DNA damage 30 min before lysis; Potency, µM (top dose mostly 57.5 µM), without a hit: at the top dose activation, most hits filed as activators; hit rate 0.19% among 320,000; AID 485349, 2010; also: % of control where 0% means no effect; nearly all actives have a fitted effect of over 45% in size
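ATM-like activity read as KAP-1 phosphorylation via AlphaLISA donor/acceptor antibody pairs after lysis and 6 hr at 25C. Cells were ATM-null patient fibroblasts (F2112, hTERT), dosed 60 min, then exposed to the DSB inducer NCS for 30 min.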
a7 integrin act: qHTS for Activators of Integrin-Mediated Alleviation for Muscular Dystrophy; hit rate 0.064% among 350,000; Potency, µM (highest dose often 38.3 µM), for inactives: at the top dose activation, most hits filed as activators; alpha7betagal myoblasts, beta-gal FDG fluorescence, 48 h;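 also: 100% = response of the positive control SU9516; nearly all actives have a fitted effect of over 60% in size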
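Alpha7betagal+/- myoblasts (passage 13) were plated 16-24 hr, then exposed to compounds (1:260 dilution of DMSO stock) for 48 hours at 37C. After MPER lysis, β-galactosidase reporter activity was read as FDG fluorescence (ex 480/em 540) after 30 minutes.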
MCF10A rereplic: A quantitative high throughput screen for small molecules that induce DNA re-replication in MCF 10a normal breast cells; MCF 10A DNA re-replication, Hoechst nuclear intensity, 48 h; Potency, µM (doses to about 46.1 µM), inactives show at the highest dose activity, positive = re-replication, most hits filed as activators; hit rate 2.9% among 350,000; also: % of control where 0% means no effect; nearly all actives have a fitted effect of over 50% in size
SW480 rereplic: A quantitative high throughput screen for small molecules that induce DNA re-replication in SW480 colon adenocarcinoma cells. SW480 DNA re-replication, Hoechst DNA content imaging, 48 h. Potency, µM (doses to about 46.1 µM), inactives show at the highest dose re-replication activation, most hits filed as activators. hit rate 1.8% among 340,000; also: % of control where 0% means no effect; nearly all actives have a fitted effect of over 55% in size
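Image-based read-out: total Hoechst fluorescence of nuclei (405 nm excitation, 500-530 nm emission), with hits raising the fraction of high-intensity nuclei. SW480 colon cells incubated 48 hr with compounds at 37 C.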
* = called active by the depositor; ? = inconclusive; · = no result given; ! = not confirmed by another sample; [ ] = remark or other dose. Calls follow the shape of the dose curve; as a rule, active = well fitted activation curve with a large enough effect; inconclusive = small, poorly fitted or top-dose-only effect; inactive = no such curve, though single readings can be large or run the other way. Potency is read from the fitted curve at half-maximal effect.

SMILES	Mito fusion yeast	AT treatment	a7 integrin act	MCF10A rereplic	SW480 rereplic
CC1(C)N=C(SCC(=O)Nc2ccc(Cl)cc2)C(c2ccc(Cl)cc2)=N1	0.1%	-1.3%	-22.8%	18.4µM*	?
Cc1cc(N2CCCC2)nc2ccc(NC(=S)NCCCN3CCC(C)CC3)cc12	-3.1%	0.4%	-65.7%	18.4µM*	?
COc1cc(C2=NOC(C(=O)NCc3ccc(F)cc3)C2)cc(OC)c1OC (stereo not drawn)	5.2%	·	-9.4%	3.26µM*	0.731µM*
CC1CCN(S(=O)(=O)c2ccc3c(c2)N(CC(=O)NCCCOC(C)C)C(=O)CO3)CC1	3.2%	11.6%	-13.0%	1.1%	-2.5%
Cc1ccc(CN2C(=O)N/C(=C\c3ccc(N4CCOCC4)cc3)C2=O)cc1	0.3%	-0.1%	-4.2%	15.5%	14.6µM*
COc1cc2c(cc1OC)-c1cc(=Nc3c(C)cc(C)cc3C)n(C)c(=O)n1CC2	18.4µM*	·	·	?	18.0%
COc1ccc2[nH]cc(C(=O)CCl)c2c1	-33.3%	-8.5%	-61.7%	20.6µM*	?
O=C1CN(C(=O)/C=C/c2cc(Br)ccc2F)CCN1	4.6%	1.8%	2.9%	0.2%	-7.6%
COc1ccc(OC)c(C2=Nn3c(nnc3-c3cc(C)[nH]n3)SC2)c1	-5.0%	-10.1%	-8.5%	4.2%	-12.8%
CCOc1ccc2[nH]c(C(=O)N/N=C/c3ccccc3OC)cc2c1	-8.3%	19.3%	7.0%	5.17µM*	14.6µM*
O=C(COC(=O)Cc1cccc(F)c1)NCCc1ccccc1	3.5%	-3.8%	2.0%	-1.5%	1.6%
CC(=O)c1ccc(S(=O)(=O)Nc2cccc(-c3ccc4nncn4n3)c2)cc1	4.6%	1.6%	9.5%	17.1%	-8.5%
Cc1ccc(NP(=O)(Nc2ccc(C)cc2)Nc2ccc(C)cc2)cc1	-3.7%	3.1%	3.16µM*	20.6%	?
O=C(NCc1ccccc1CN1CCCC1)c1ccc(Cl)c(N2CCCC2=O)c1	-0.5%	0.6%	12.4%	3.7%	-3.7%
CS(=O)(=O)N1CCN(c2ccc(NC(=O)c3ccc(-c4ccc(Cl)cc4)o3)cc2)CC1	-0.3%	7.7%	?	?	0.5%
CCCCN(CCCC)CCNC(=O)CSCc1ccc(C)cc1	-3.1%	0.2%	-44.3%	?	-2.3%
CC(=O)Oc1ccc(C2=NN(c3ccccc3)C(c3ccccc3)C2)cc1 (stereo not drawn)	3.5%	35.5µM*	-1.1%	5.8µM*	18.4µM*
COC(=O)c1sccc1NC(=S)N1CCN(c2cccc(C)c2C)CC1	0.4%	1.4%	-18.2%	4.11µM*	?
CCCCn1c(N)c(N(Cc2ccccc2OC)C(=O)CCC(C)C)c(=O)[nH]c1=O	-1.5%	1.3%	6.3%	5.6%	-2.7%
Cc1cc(N2CCN(C)CC2)nc2ccc(NC(=S)N3CCCCCC3)cc12	-10.7%	-1.3%	-56.9%	?	14.4%
Cc1cc2nc3n(c2cc1C)CC1CC(C(=O)NCC2CC2)N(C)C31 (stereo not drawn)	-30.6%	28.2µM*	3.6%	0.4%	-39.9%
O=C(O)COc1ccccc1/C=N/NC(=O)/C(=C\c1ccc2c(c1)OCO2)NC(=O)c1ccccc1	-2.3%	-4.9%	-0.3%	18.4µM*	5.1%
COc1ccc(C2CC(c3ccccc3)=NN2c2ccc(N)cc2)cc1 (stereo not drawn)	?	1.8%	-50.6%	16.4µM*	23.1µM*
O=C(NC(=S)Nc1ccccc1N1CCCCC1)c1ccc(-c2cccc([N+](=O)[O-])c2)o1	-0.2%	2.5%	4.3%	3.5%	-29.9%
CCc1oc2ccccc2c1C(=O)CCN1CCCCC1	-19.4%	4.8%	-12.5%[7.66 µM]	9.2µM*	11.5%
CCCc1cc(=O)[nH]c(SCC(=O)Nc2cc(S(=O)(=O)N3CCCCC3)ccc2Cl)n1	·	·	-16.7%	?	3.2%
Cn1c(N2CCOCC2)c(/C=N/OC(=O)c2ccc(F)cc2)c2ccccc21	-6.8%	35.5µM*	-29.4%	27.3%	?
CN1CCN(S(=O)(=O)c2ccc(N3CCN(S(=O)(=O)/C=C/c4ccccc4)CC3)nc2)CC1	2.9%	-1.1%	-44.9%	7.31µM*	?
CCOc1ccc(C2=Nn3c(nnc3-c3ccccc3OC)SC2)cc1	6.5%	1.0%	-9.2%	?	0.259µM*
CCCCS/C(=C(/C#N)C(N)=O)c1cc2c([nH]1)CCCC2	12.6µM*	-1.1%	-62.9%	?	?
